Test results: the supplement of paper PMC11219838
Unmarked numbers belong to inactive results.

system: Caenorhabditis elegans dauer (daf-2(e1370)); test: proportion of mobile C. elegans dauer larvae relative to DMSO control (fraction of DMSO control); higher = more viable, less nematicidal, active = 0.63 or less; extreme values may be limits of the assay; conditions: 60 µM; 5 days; temperature: 20 °C
Method in brief: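 Compound was added by pinning to 60 µM final, giving 0.6% v/v DMSO, in 96-well plates containing about 20 C. elegans dauers per well in liquid NGM. These dauers came from synchronized larvae held on MYOB plates with E. coli OP50 for 48 h at 25 °C. Plates were sealed and shaken at 200 rpm at 20 °C for 5 days. Under a dissection microscope, the proportion of mobile worms was scored relative to DMSO wells, and two biological replicates were averaged.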

SMILES	proportion of mobile C. elegans dauer larvae
Cc1ccc(-c2nnc(SCc3ccc(Br)cc3)o2)cc1	1
COc1ccc(-c2nc(C3CCCCC3)no2)cc1	1
CCc1ccc(OCc2nc(-c3ccc(Cl)cc3)no2)cc1	1
CC(Oc1ccc(Br)cc1)c1nc(-c2ccncc2)no1 (stereo unspecified)	0 (active)
CC(C)(C)c1ccc(-c2nc(-c3ccncc3)no2)cc1	1
Fc1ccc(OCc2nc(-c3ccccc3)no2)cc1	1
Cc1cccc(OCc2nc(-c3ccc(Br)cc3)no2)c1	1
COc1ccc(-c2nnc(SCC(=O)Nc3ccc(Br)cc3C)o2)cc1	1
CCOc1ccccc1-c1nc(-c2ccc(Cl)cc2)no1	1
COc1ccc(CC(=O)Nc2ccc(-c3noc(-c4ccccc4Br)n3)cc2)cc1	1
O=C(CSc1nnc(-c2ccc(Br)cc2)o1)Nc1cccc2ccccc12	1
N#Cc1ccc(CSc2nnc(-c3ccccc3)o2)cc1	1
O=C(CSc1nnc(-c2ccccc2)o1)Nc1cccc(Cl)c1	1
CNC(=O)c1ccccc1-c1nc(-c2ccccc2Cl)no1	1
CC(=O)Nc1ccc(-c2nc(-c3ccccc3)no2)cc1	1
COC(=O)c1ccc(CSc2nnc(-c3cccnc3)o2)cc1	1
O=C(CSc1nnc(-c2ccncc2)o1)Nc1cc(Cl)cc(Cl)c1	1
O=C(CSc1nnc(-c2ccco2)o1)c1ccccc1	1
O=C(CSc1nnc(-c2cccc(Br)c2)o1)N1CCCCC1	1

SMILES	proportion of mobile C. elegans dauer larvae
CC(C)Oc1ccc(-c2nc(-c3ccccc3)no2)cc1	1
Cc1ccc(-c2nnc(SCC(=O)Nc3cc(C)ccc3C)o2)cc1	1
CCNC(=O)c1ccccc1-c1nc(-c2ccccc2)no1	1
CC(Sc1nnc(-c2ccco2)o1)C(=O)NC(c1ccccc1)c1ccccc1 (stereo unspecified)	1
Clc1cc(Cl)c(OCc2nc(-c3ccncc3)no2)cc1Cl	1
CCOc1ccccc1-c1nc(-c2ccc(NC(=O)Cc3ccccc3OC)cc2)no1	1
Cc1ccc(-c2nnc(SCc3ccccc3Cl)o2)cc1	1
COc1ccc(C(=O)CSc2nnc(-c3cccc4ccccc34)o2)cc1	1
Clc1ccc(-c2noc(-c3cccnc3)n2)cc1	0.452 (active)
COc1cccc(-c2noc(COc3cc(C)cc(C)c3)n2)c1	1
COc1cccc(-c2noc(COc3ccc4ccccc4c3)n2)c1	1
CCOc1ccccc1-c1nnc(SCc2ccc(C(=O)OC)o2)o1	1
Brc1cccc(-c2noc(-c3ccc4c(c3)OCO4)n2)c1	1
Cc1ccccc1-c1noc(-c2ccc(F)cc2)n1	1
COc1ccc(-c2noc(COc3ccc(Br)c(C)c3)n2)cc1	1
COc1ccccc1-c1nnc(SCC(=O)Nc2ccccc2Cl)o1	1
O=C(CSc1nnc(-c2cccc3ccccc23)o1)c1ccc(F)cc1	1
CCOc1nc(-c2ccc(C)cc2)ccc1-c1noc(-c2ccco2)n1	1
Cn1c(SCc2nnc(-c3ccccc3)o2)nnc1-c1ccco1	1

system: Ditylenchus dipsaci; test: proportion of mobile D. dipsaci (mixed stage) relative to DMSO control (fraction of DMSO control); higher = more viable, less nematicidal, active = 0.86 or less; extreme values may be limits of the assay; conditions: 60 µM; 5 days; temperature: 20 °C
Method in brief: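 D. dipsaci were grown on pea plants in Gamborg B-5 agar and extracted through a filter funnel into water, and about 20 worms were added per 96-well well in distilled water. Compound was pinned to 60 µM final (0.6% v/v DMSO), and sealed plates were shaken at 200 rpm for 5 days at 20 °C. After 2 µL 1 M NaOH was added, mobile worms were scored microscopically. Mobility was expressed relative to DMSO controls and averaged over two biological replicates.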

SMILES	proportion of mobile D. dipsaci
Cc1ccc(-c2nnc(SCc3ccc(Br)cc3)o2)cc1	1
COc1ccc(-c2nc(C3CCCCC3)no2)cc1	1
CCc1ccc(OCc2nc(-c3ccc(Cl)cc3)no2)cc1	1
CC(Oc1ccc(Br)cc1)c1nc(-c2ccncc2)no1 (stereo unspecified)	1
CC(C)(C)c1ccc(-c2nc(-c3ccncc3)no2)cc1	1
Fc1ccc(OCc2nc(-c3ccccc3)no2)cc1	1
Cc1cccc(OCc2nc(-c3ccc(Br)cc3)no2)c1	1
COc1ccc(-c2nnc(SCC(=O)Nc3ccc(Br)cc3C)o2)cc1	0.667 (active)
CCOc1ccccc1-c1nc(-c2ccc(Cl)cc2)no1	1
COc1ccc(CC(=O)Nc2ccc(-c3noc(-c4ccccc4Br)n3)cc2)cc1	1
O=C(CSc1nnc(-c2ccc(Br)cc2)o1)Nc1cccc2ccccc12	1
N#Cc1ccc(CSc2nnc(-c3ccccc3)o2)cc1	1
O=C(CSc1nnc(-c2ccccc2)o1)Nc1cccc(Cl)c1	1
CNC(=O)c1ccccc1-c1nc(-c2ccccc2Cl)no1	1
CC(=O)Nc1ccc(-c2nc(-c3ccccc3)no2)cc1	1
COC(=O)c1ccc(CSc2nnc(-c3cccnc3)o2)cc1	1
O=C(CSc1nnc(-c2ccncc2)o1)Nc1cc(Cl)cc(Cl)c1	0.955
O=C(CSc1nnc(-c2ccco2)o1)c1ccccc1	1
O=C(CSc1nnc(-c2cccc(Br)c2)o1)N1CCCCC1	1

SMILES	proportion of mobile D. dipsaci
CC(C)Oc1ccc(-c2nc(-c3ccccc3)no2)cc1	1
Cc1ccc(-c2nnc(SCC(=O)Nc3cc(C)ccc3C)o2)cc1	1
CCNC(=O)c1ccccc1-c1nc(-c2ccccc2)no1	1
CC(Sc1nnc(-c2ccco2)o1)C(=O)NC(c1ccccc1)c1ccccc1 (stereo unspecified)	1
Clc1cc(Cl)c(OCc2nc(-c3ccncc3)no2)cc1Cl	1
CCOc1ccccc1-c1nc(-c2ccc(NC(=O)Cc3ccccc3OC)cc2)no1	1
Cc1ccc(-c2nnc(SCc3ccccc3Cl)o2)cc1	1
COc1ccc(C(=O)CSc2nnc(-c3cccc4ccccc34)o2)cc1	1
Clc1ccc(-c2noc(-c3cccnc3)n2)cc1	1
COc1cccc(-c2noc(COc3cc(C)cc(C)c3)n2)c1	1
COc1cccc(-c2noc(COc3ccc4ccccc4c3)n2)c1	1
CCOc1ccccc1-c1nnc(SCc2ccc(C(=O)OC)o2)o1	1
Brc1cccc(-c2noc(-c3ccc4c(c3)OCO4)n2)c1	1
Cc1ccccc1-c1noc(-c2ccc(F)cc2)n1	1
COc1ccc(-c2noc(COc3ccc(Br)c(C)c3)n2)cc1	1
COc1ccccc1-c1nnc(SCC(=O)Nc2ccccc2Cl)o1	1
O=C(CSc1nnc(-c2cccc3ccccc23)o1)c1ccc(F)cc1	1
CCOc1nc(-c2ccc(C)cc2)ccc1-c1noc(-c2ccco2)n1	1
Cn1c(SCc2nnc(-c3ccccc3)o2)nnc1-c1ccco1	1
